The record followed here is PubChem BioAssay (NCI).

Assay in all cases: NCI-60 one-dose screen, 48 h (100 = growth as untreated, 0 = no growth, -100 = all killed)
Details in all cases: 10 µM unless noted

The subject of experiment [1] is SK-MEL-2 melanoma.
For experiment [2], the system named is EKVX NSCLC.
Experiment [3] relates to SN12C renal.
The subject of experiment [4] is UO-31 renal.
The test system of experiment [5] is TK-10 renal.
Experiment [6] deals with ACHN renal.
The subject of experiment [7] is CAKI-1 renal.
Experiment [8] concerns A498 renal.
Experiment [9] has as its system CCRF-CEM leukemia.
The subject of experiment [10] is MOLT-4 leukemia.
Experiment [11] deals with SR leukemia.
Experiment [12] has as its system RPMI-8226 leukemia.
The subject of experiment [13] is OVCAR-8 ovarian.
Experiment [14] relates to OVCAR-5 ovarian.
Experiment [15] relates to OVCAR-4 ovarian.
Experiment [16] has as its system SK-OV-3 ovarian.
Experiment [17] has as its system IGROV1 ovarian.
For experiment [18], the system named is OVCAR-3 ovarian.
In experiment [19] the test system is HS 578T breast.
Experiment [20] concerns NCI/ADR-RES ovarian.

The structures appear in SMILES notation. This is part of a sample that, as a whole, favours compounds with a hit. Of some 83,000 tested, about 20% had one in any assay.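 Plates (96-well) were seeded with cells, treated with compound at one concentration, and incubated for 48 hours before percent growth was determined.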 Values without a mark were called inactive. Calls of active or inactive are those of the source. How the source made its calls: active means growth percent below 10; inactive means the rest.

In the case of `Cn1cc(-c2cc(N)n3nc(-c4c[nH]c5ccc(Cl)cc45)cc3n2)c2cc(Br)cnc21`, the growth in experiment [1] is -49.9% (active); in [2] it was 0.312% (active); in [3], 42.5%; in experiment [4] it was -39.3% (active); in experiment [5] it was -53.1% (active); in [6], -76.3% (active). Also, the growth was -63% (active) in [7]; 29% in experiment [8]; -66.1% (active) in experiment [9]; -56.2% (active) in experiment [10]; -40.9% (active) in experiment [11]; -43.6% (active) in experiment [12]. Besides, the growth in [13] was -60.1% (active); in [14], -61.2% (active); in experiment [15], -54% (active); in [16], 65.1%; in [17], -49.3% (active); in experiment [18], -81% (active). Besides, the growth in [19] was -16.2% (active); in experiment [20], -54.7% (active).

Take `O=C1/C(=C/c2cnc(-c3ccccc3)s2)SC(=S)N1Cc1ccc2c(c1)OCO2`: the growth in experiment [1] was 72.7%; in [2], 79.3%; in experiment [3], 72.9%; in experiment [4], 86.5%; in experiment [5], 78.4%; in experiment [6], 42.1%. Further, the growth in experiment [7] is 37.3%; in experiment [8], 45.2%; in experiment [9] it was 87.2%; in [10] it was 99.2%; in [11], 67.5%; in experiment [12] it was 110%. For the same molecule, the growth in [13] is 67.6%; in experiment [14] it was 99.4%; in experiment [15], 77.5%; in experiment [16], 35.6%; in [17], 64.2%; in [18], 97.6%. Besides, the growth in experiment [19] was 31.5%; in experiment [20], 77.2%.

Regarding `N/C(=N\c1nc2ccccc2s1)NC(=O)Nc1ccccc1[N+](=O)[O-]`, the growth was 20.5% in experiment [1]; 38.7% in experiment [2]; 5.63% (active) in experiment [3]; 26.8% in experiment [4]; 52.8% in experiment [5]; 20.2% in experiment [6]. Moreover, the growth was 16% in experiment [7]; 89% in [8]; 1.29% (active) in [9]; 15.2% in experiment [10]; 13.6% in [11]; 2.19% (active) in experiment [12]. For the same molecule, the growth in experiment [13] is -18.8% (active); in [14], 10.9%; in experiment [15], 34.9%; in experiment [16] it was 2.97% (active); in experiment [17], 20.2%; in experiment [18], -7.53% (active). Also, the results for the growth in [19] and in [20] were 41.5% and -11.3% (active), respectively.

On to `C#CCN(C)CCCOc1ccc(N(CC)C(=O)c2cc(C(C)C)c(O)cc2O)cc1Cl`, for which the growth was -57.9% (active) in experiment [1]; -7.81% (active) in experiment [2]; -52.1% (active) in [3]; 8.11% (active) in [4]; 11.1% in experiment [5]; 11.6% in experiment [6]. Besides, the growth in [7] is 9.89% (active); in experiment [8], 21.6%; in experiment [9], 7.35% (active); in experiment [10] it was -33.6% (active); in experiment [11], -34.3% (active); in experiment [12], -33.5% (active). Further, the growth in [13] was 2.93% (active); in [14], 19.7%; in [15], 26.1%; in experiment [16], 7.75% (active); in [17], 0.38% (active); in [18] it was 20.6%. In addition, the growth is 9.36% (active) in experiment [19] and -33.1% (active) in [20].

With `Cc1nc2sccn2c1-c1nnc(SCc2ccccc2)o1`, the growth in experiment [1] is 87%; in [2], 87.5%; in experiment [3], 86.6%; in [4], 74.2%; in experiment [5] it was 110%; in experiment [6], 92.6%. The growth in [7] was 85.2%; in experiment [8], 87.8%; in [9] it was 91.3%; in experiment [10], 88.1%; in experiment [11] it was 87.5%; in experiment [12], 79.1%. Moreover, the growth in [13] was 96.5%; in [14] it was 90.2%; in [15] it was 79.8%; in experiment [16] it was 97.9%; in experiment [17] it was 92%; in [18], 117%. Further, the growth is 107% in experiment [19] and 78.1% in experiment [20].

Take `CNS(=O)(=O)N1CCc2c(Br)c3c(c(OC)c2C1CCc1ccccc1)OCO3` (stereo not given): the growth in [1] is -66.2% (active); in experiment [2], -6.87% (active); in experiment [3] it was -88.8% (active); in [4], -20.1% (active); in experiment [5], -0.435% (active); in experiment [6] it was 0.33% (active). Moreover, the growth is 5.41% (active) in experiment [7]; -69.5% (active) in [8]; 12.4% in [9]; 1.16% (active) in [10]; 4.75% (active) in experiment [11]; 2.66% (active) in experiment [12]. Also, the growth was 9.92% (active) in experiment [13]; -40% (active) in experiment [14]; -2.26% (active) in experiment [15]; 16.2% in experiment [16]; -6.68% (active) in experiment [17]; -48.8% (active) in [18]. Further, the growth was -22.4% (active) in experiment [19] and -10.9% (active) in experiment [20].

On to `O=C(CSc1nnc(-c2ccc(-c3nc4ccccc4[nH]3)cc2)o1)Nc1ccc(Cl)cc1`, for which the growth is 70.6% in experiment [1]; 16.2% in [2]; 19.6% in experiment [3]; 57.8% in experiment [4]; 59.5% in experiment [5]; -86.8% (active) in experiment [6]. Also, the growth was 17.1% in [7]; 132% in [8]; 32.5% in [9]; 6.05% (active) in experiment [10]; 2.31% (active) in experiment [11]; 7.96% (active) in [12]. In addition, the growth in [13] is -18% (active); in experiment [14], 47.1%; in experiment [15], 45.1%; in experiment [16], 83.1%; in [17], 44.4%; in [18] it was 20.8%. The results for the growth in experiment [19] and in experiment [20] were 63.1% and 30%, respectively.
